# The panel holds about 83,000 compounds, 20% with a hit somewhere; the sample as a whole holds those more often.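 Single-dose data. Exposure time 48 hours. Values below 10 considered active.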 A number with no mark means an inactive call. Calls of active or inactive are those of the source.
# Assays:
# Assay in all cases: NCI-60 one-dose screen, 48 h (100 = growth as untreated, 0 = no growth, -100 = all killed)
# Conditions in all cases: 10 µM unless noted
# NCI-H23 lung = test system: NCI-H23 lung
# NCI-H226 lung = test system: NCI-H226 lung
# NCI-H322M lung = test system: NCI-H322M lung
# HOP-62 NSCLC = test system: HOP-62 NSCLC
# NCI-H460 lung = test system: NCI-H460 lung
# HOP-92 NSCLC = test system: HOP-92 NSCLC
# NCI-H522 lung = test system: NCI-H522 lung
# A549/ATCC NSCLC = test system: A549/ATCC NSCLC
# 786-0 renal = test system: 786-0 renal
# COLO 205 colon = test system: COLO 205 colon
SMILES,growth (NCI-H23 lung),growth (NCI-H226 lung),growth (NCI-H322M lung),growth (HOP-62 NSCLC),growth (NCI-H460 lung),growth (HOP-92 NSCLC),growth (NCI-H522 lung),growth (A549/ATCC NSCLC),growth (786-0 renal),growth (COLO 205 colon)
COc1cc(OC)cc(-c2cc3ccc(N(C)C)cc3c(=O)[nH]2)c1,44.1%,23%,52.9%,53%,9.42% (active),94.2%,-19.2% (active),24.4%,29.9%,-44.8% (active)
CN(C)c1ccnc(CNCCSC2(c3ccc(C(F)(F)F)cc3)c3ccccc3C=Cc3ccccc32)c1,-39.1% (active),25.9%,42.9%,17.2%,-89.4% (active),-10.1% (active),-64.9% (active),2.72% (active),-22.4% (active),-82.3% (active)
COc1ccccc1/C=C/C(=O)c1ccc(OC)c(S(N)(=O)=O)c1,23.2%,39.8%,30.5%,13.5%,5.83% (active),48.6%,-9.78% (active),5.93% (active),24%,1.12% (active)
O=C1N/C(=N\c2nccs2)S/C1=C\C=C/c1ccccc1,55.8%,81.5%,30.4%,43%,26.4%,64%,19.8%,-81.1% (active),31%,33.2%
S=c1c2ccccc2nc2n1CCc1c-2[nH]c2ccccc12,62%,30.8%,60.6%,38.5%,71.2%,25.2%,56.7%,68.2%,46.9%,90.7%
O=C(N/N=C/c1ccc(-c2ccc(O)cc2)o1)c1[nH]c2ccc(Br)cc2c1-c1ccccc1,5.82% (active),10.6%,17.4%,-11.3% (active),-11.3% (active),-40.7% (active),-45.9% (active),11.2%,-16.7% (active),-54.5% (active)
CC1=C(C(=O)OC(C)C)C(c2cccc(O)c2)NC(=S)N1 (stereo not given),106%,101%,103%,95.9%,110%,110%,91.8%,103%,106%,107%
Cc1cc2nc3c4ccccc4n(CCNCCN(C)C)c3nc2cc1C,31.2%,53.3%,36.3%,45.3%,5.46% (active),10.5%,17.7%,20.4%,20.4%,-71.5% (active)
Cc1ccc([C@H]2C(C(=O)c3ccc(Cl)cc3)C3(N[C@@H]2c2ccccc2)C(=O)Nc2ccccc23)cc1 (stereo not given in full),44.1%,45.5%,55.4%,44%,45.8%,-3.21% (active),12.9%,25.9%,33.4%,19.2%
Cc1ccccc1[C@H]1C(C(=O)c2ccc(Cl)cc2)C2(N[C@@H]1c1ccccc1)C(=O)Nc1ccccc12 (stereo not given in full),-52% (active),-55.2% (active),16.6%,-48.2% (active),-45.5% (active),-50.4% (active),-48.1% (active),-21.7% (active),-41.5% (active),-74.5% (active)
COCOc1ccc2c(=O)c(C)c(C(=O)N[C@@H](Cc3ccccc3)C(O)C(=O)NCCc3ccc(OC)cc3)oc2c1 (stereo not given in full),109%,110%,103%,106%,133%,117%,98.4%,100%,106%,139%
CNC(=O)c1cc(Oc2ccc3nc(NC(=O)Nc4cccc(OC(F)(F)F)c4)sc3c2)ccn1,6.71% (active),-24.5% (active),47.8%,-71.7% (active),29.9%,-63% (active),26.6%,35.2%,-50.7% (active),68.2%
NC(=S)Nc1cccc(NC(N)=S)c1,98.5%,98.1%,88.3%,119%,110%,105%,97.2%,93.9%,108%,137%
O=C(Cn1c(/C=C/c2cccc([N+](=O)[O-])c2)nc2ccccc2c1=O)Nc1ccccc1,77.2%,75.7%,83.9%,53.6%,67.2%,64.2%,91.8%,56.1%,59.6%,81.1%
COc1ccc2[nH]cc(-c3nnc(N)nc3-c3c[nH]c4ncc(Br)cc34)c2c1,92.2%,73.1%,81.3%,75.8%,80.1%,106%,84.2%,98.2%,74.8%,132%
Cn1cc(-c2nc(N)nnc2-c2c[nH]c3ccc(Br)cc23)c2cccnc21,65.5%,87.1%,63.3%,53.2%,32.8%,94.1%,31.8%,56.7%,37.1%,44.5%
N/C(=N\c1nc2ccccc2s1)NC(=O)NCCCCCCO,31.4%,36.2%,71.1%,43.5%,59.3%,22%,36%,55%,58.7%,88.1%
CC12CC[C@@H]3[C@]4(C)COC(c5c(F)cccc5F)O[C@@H]4CC[C@@]3(C)[C@@H]1CC(C1=CCOC1=O)O2 (stereo not given in full),62.1%,63.6%,79.9%,56.2%,96.3%,-3.83% (active),55.4%,70.3%,46.8%,91.7%
COc1ccc(-c2ccnc(SCc3cc4cc(Cl)ccc4[nH]c3=O)n2)cc1,57.8%,-32.1% (active),87.8%,-17.3% (active),19.6%,-32% (active),34.2%,60.7%,-25.5% (active),105%
CC(C)c1sc(NC(=O)c2cc(NC(=O)c3cc(NC(=O)c4nccn4C)cn3C)cn2C)nc1C(=O)NCCCN(C)C,75.3%,71.2%,95.6%,80.1%,118%,-0.363% (active),38.3%,106%,104%,69.1%
O=C(NNc1ccccc1)n1c(=O)c2ccccc2c(=O)n1-c1ccccc1,100%,95.7%,98.8%,90.7%,105%,93.9%,86.4%,83.1%,92.5%,109%
C=C1CCC2C3(C)COC(c4cc(F)cc(F)c4)OC3CCC2(C)C1CC(O)C1=CCOC1=O (stereo not given),64.9%,92.1%,95%,90.6%,66.3%,46.2%,11.9%,75.2%,30.3%,59.5%
CN1CCN(c2ccc(C(=O)/C=C/c3cc(C(F)(F)F)cc(C(F)(F)F)c3)cc2)CC1,-66.2% (active),-42.9% (active),-81.7% (active),-74.9% (active),-40.8% (active),-55.2% (active),-69.6% (active),-87.8% (active),-97.9% (active),-83.4% (active)
COc1cc(/C=C/C(=O)c2ccccc2)ccc1Oc1nc(Nc2ccc(F)cc2)nc(N(C)C)n1,46.6%,43%,61.2%,78.4%,18.1%,28.7%,29.6%,52.8%,39.6%,36.2%
O=C(COc1ccc(NC(=O)Nc2ccc(Cl)c(Cl)c2)cc1)N=Nc1c(O)[nH]c2ccc(Cl)cc12,-19.5% (active),-42.8% (active),-5.99% (active),-61.3% (active),14.1%,-30.5% (active),-55.8% (active),-39.1% (active),-52.5% (active),-54.4% (active)
COc1ccc(C(=O)/C=C/c2cc3c(cc2Br)OCO3)cc1S(N)(=O)=O,-31.1% (active),13.5%,6.66% (active),-38.4% (active),-0.316% (active),15.4%,-46.3% (active),0.453% (active),-40.4% (active),-69% (active)
